Compounds with a hit are over-represented: about 4% of the library has one in this group of screens.
GDH-TPI counter – counter-screen for M. tuberculosis FBA inhibitors: GDH-TPI coupled enzymes | GDH-TPI coupled enzyme counterscreen, NADH absorbance | hit rate 1.2% among 360,000 | inhibition, % at 4.8 µM; in the data active means inhibition above about 30%
FBA Mtb inh – Mtb fructose-bisphosphate aldolase inhibition. P9WQA3. purified M. tuberculosis FBA, fluorescence read-out. inhibition, % at 1 µM. hit rate 2.3% among 360,000. AID 588726; in the data active means inhibition above about 27%
Target sequence (P9WQA3 whole entry, looked up): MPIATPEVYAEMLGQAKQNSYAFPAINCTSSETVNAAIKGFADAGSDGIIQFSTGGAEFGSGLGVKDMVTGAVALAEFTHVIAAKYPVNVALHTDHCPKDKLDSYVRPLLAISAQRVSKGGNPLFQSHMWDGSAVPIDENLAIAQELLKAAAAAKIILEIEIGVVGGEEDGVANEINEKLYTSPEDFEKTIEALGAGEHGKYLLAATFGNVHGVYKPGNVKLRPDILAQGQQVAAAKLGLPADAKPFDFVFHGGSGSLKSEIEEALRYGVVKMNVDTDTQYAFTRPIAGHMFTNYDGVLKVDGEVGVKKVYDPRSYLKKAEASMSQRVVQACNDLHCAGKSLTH
RecA intein inh – blocks M. tuberculosis RecA intein splicing. P9WHJ3. cell-free RecA intein splicing, fluorescence. inhibition, % (no concentration beside the values). hit rate 0.75% among 290,000. AID 2221; in the data active means inhibition above about 30%; inconclusive means no clear call, values can overlap the other calls
Mtb bLac sens – beta-lactam sensitization of Mtb H37Rv | M. tuberculosis H37Rv growth with meropenem, percent inhibition | inhibition, % at 25 µM | hit rate 0.27% among 330,000;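 further: growth measured after seven days incubation then overnight dye step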
Rv3671c inh – inhibits the M. tuberculosis serine protease Rv3671c. inhibition, % at 5.96 µM. P9WHR9. hit rate 0.048% among 320,000; in the data active means inhibition above about 38%;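 further: extracellular domain of Rv3671c used as enzyme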
Mtb UGM inh – inhibitors of M. tuberculosis UDP-galactopyranose mutase. purified UGM, fluorescence polarization probe displacement. P9WIQ1. inhibition, % at 10 µM. AID 504406. hit rate 0.06% among 320,000; in the data active means inhibition above about 10%, passing the limit was not always enough; inconclusive means no clear call, values can overlap the other calls
GFP chromophore – counter-screen GFP chromophore formation inhibition; shares compounds with RecA intein inh; hit rate 83% among 2,100; cell-free GFP chromophore formation, fluorescence; AID 434968; EC50, µM
Numbers stand for hits; - = inactive; ? = inconclusive; . = no result shown. Unless noted, how the calls were made is not given here.

SMILES	GDH-TPI counter	FBA Mtb inh	RecA intein inh	Mtb bLac sens	Rv3671c inh	Mtb UGM inh	GFP chromophore
Cc1nn(Cc2ccccc2)c2c1C(c1cccnc1)C(C#N)=C(N)O2 (stereo unspecified)	-	-	73	-	-	-	13
COc1cc(Br)c(C(=O)c2nccc3cc(OC)c(OC)cc23)cc1OC	-	-	84	-	-	-	0.75
N#Cc1c(-c2ccccc2)cc(-c2ccc3c(c2)OCO3)[nH]c1=O	-	-	.	-	-	-	.
CCOC(=O)N1CCN(C(=O)Nc2ccc3nccnc3c2)CC1	-	-	-	-	-	-	.
COc1cccc(-c2[nH]nc3c2C(c2ccoc2)C(C#N)=C(N)O3)c1 (stereo unspecified)	-	-	82	-	-	-	9.8
COc1ccc(S(=O)(=O)N(CC(=O)NCc2cccnc2)c2ccc(C)cc2)cc1OC	-	-	-	-	-	-	.
Cc1cc(-c2ccccc2)nc2cc(C(=O)N(Cc3ccccc3)Cc3ccccc3)nn12	-	-	32.5	-	-	-	-
O=C(COc1ccc(F)c(Cl)c1)Nc1ccc(N2CCOCC2)cc1	-	-	.	-	-	-	.
CN1CCc2nc(SCc3ccc(Cl)cc3)c(C#N)c(-c3cccs3)c2C1	.	.	60	.	-	-	8.7
CCN(CC)C(=O)CSc1nnc2nnc3cc(OC)ccc3n12	-	-	31	.	-	-	-
CC(C)NC(=O)C1(S(=O)(=O)c2ccccc2)CC=CC1	-	-	-	-	-	-	.
CC1CCCN(Cc2c(O)ccc3c4c(c(=O)oc23)CCCC4)C1 (stereo unspecified)	-	.	-	-	-	-	.
Cc1nn(-c2ccccc2)c2sc(C(=O)NC3CCCCC3)cc12	-	-	-	-	-	-	.
O=C(N/N=C/c1ccc([N+](=O)[O-])o1)c1cc(-c2ccc(-c3ccccc3)cc2)nc2ccccc12	-	-	-	-	-	-	.
O=C(COc1ccc2ccc(=O)oc2c1)NC1CCCC1	-	-	-	-	-	-	.
O=S(=O)(c1ccccc1)c1ncc(C(F)(F)F)cc1Cl	-	-	63.2	.	.	.	24.5
Cc1ccc(C(c2cc(Cl)c3cccnc3c2O)N2CCN(C)CC2)cc1 (stereo unspecified)	-	-	74.7	-	-	-	8.65
N#Cc1nccnc1S(=O)(=O)c1cccs1	.	.	67.9	-	-	-	32.1
CCCC(=O)Nc1ccc2c(c1)c1ccccc1n2CC	-	-	-	-	-	-	.
COc1ccc(CCNC(=O)CCCn2c(=S)[nH]c3ccsc3c2=O)cc1OC	-	-	.	.	.	.	.
CC(C)c1nnc(NC(=O)CCS(=O)(=O)c2nc(-c3cccs3)cc(C(F)(F)F)n2)s1	-	-	32	-	-	-	-
CCCCCC(=O)N1C[C@@H](O)[C@H](n2cc(COC(=O)c3ccccc3)nn2)C[C@@H]1c1ccc(OC)cc1	-	-	.	.	.	.	.
Clc1ccc(-c2nnc(Sc3nc4ccccc4o3)c3ccccc23)cc1	-	-	57	-	-	-	0.62
CCOc1ccc(C(=O)c2cc3ccc(O)cc3oc2=O)cc1	-	-	-	-	-	-	.
CCN(CC(=O)Nc1ccc(OC)cc1)CC(=O)N1CC(=O)Nc2ccccc21	-	-	.	-	-	-	.
SMILES	GDH-TPI counter	FBA Mtb inh	RecA intein inh	Mtb bLac sens	Rv3671c inh	Mtb UGM inh	GFP chromophore
Cc1ccc(CNc2nc3ccccc3n3nnnc23)cc1	-	-	-	-	-	-	.
COc1cc(C(=O)c2nccc3cc(OC)c(OC)cc23)c([N+](=O)[O-])cc1OC	38	-	95	-	-	-	0.39
C/C(=N\NC(=O)c1ccncc1)c1cc2ccccc2o1	-	-	-	-	-	-	.
O=C(Cc1cc(=O)[nH][nH]1)N/N=C/c1c(F)cccc1Cl	-	-	95	-	-	-	7.9
Cc1cc(C(=O)COC(=O)c2ccccc2O)c(C)n1CC1CCCO1 (stereo unspecified)	-	-	.	-	-	-	.
COc1ccc(/C=C2/C(=O)N(c3ccccc3)N=C2C)cc1	-	-	69.2	-	-	-	3.19
CCCCn1c(=O)nc2n(-c3ccc(C)cc3)c3ccccc3cc-2c1=O	-	-	-	-	-	-	.
Cc1ccc(NC(=O)C(CC(C)C)NC(N)=O)cc1 (stereo unspecified)	-	-	33	-	-	-	-
CC1=NNC(=O)/C1=C\c1cn(-c2ccccc2)nc1-c1ccc(F)cc1	-	-	65.6	.	.	.	2.46
Cc1cc(C(=O)CN2C(=O)c3ccccc3C2=O)c(C)n1C1CC1	-	-	98	-	-	-	-
CCCCCCCCCCCCCCCCn1cc[n+](C)c1	-	-	48	-	-	-	12
Fc1ccc(Sc2nc(-c3ccccc3)nnc2C(F)(F)F)cc1	-	-	71	-	-	-	0.89
Cc1ccccc1NC1=C/C(=N\S(=O)(=O)c2ccc(C(=O)O)cc2)c2ccccc2C1=O	-	-	96	-	-	-	11
O=c1[nH]c(C(F)(F)C(F)(F)C(F)(F)F)no1	-	-	.	.	.	.	.
Cc1[nH]nc2c1C(c1ccc3c(c1)OCO3)C(C#N)=C(N)O2 (stereo unspecified)	-	-	67	-	-	-	39
C=CCOc1c2ccc(C(=O)NC3CCCc4ccccc43)cc2nn1C (stereo unspecified)	-	-	-	-	-	-	.
CC(C)(C)c1c(Cl)c(O)c(-c2ccccc2)c(=O)n1-c1ccccc1	-	-	31	.	.	.	-
Cc1csc(NC(=O)CSCC(=O)O)c1-c1nc2ccccc2s1	34.6	-	-	-	-	-	.
O=c1cc(-c2ccc(F)cc2)[nH][nH]1	-	-	98.2	-	-	-	2.32
CCCNC(=O)C1CC(c2ccccc2C(F)(F)F)=NO1 (stereo unspecified)	-	-	-	-	-	-	.
COc1ccc(C2=NN(S(=O)(=O)c3ccccc3)C(c3ccccc3)C2)cc1 (stereo unspecified)	-	-	-	-	-	-	.
CCCCNC1=CC(=O)C(=O)c2ccccc21	-	-	97.2	-	-	-	0.981
Oc1[nH]c2ccccc2c1N=NC(=S)N1CCOCC1	-	-	67	-	-	-	-
N#CC1=C(N)Oc2n[nH]c(-c3ccncc3)c2C1c1ccsc1 (stereo unspecified)	-	-	54	-	-	-	38
Oc1ccc(/C=N/Nc2ccc(C(F)(F)F)cn2)c(O)c1	-	-	42	-	-	-	-
SMILES	GDH-TPI counter	FBA Mtb inh	RecA intein inh	Mtb bLac sens	Rv3671c inh	Mtb UGM inh	GFP chromophore
CN(Cc1cnccn1)C(=O)CC1C(=O)NCCN1Cc1c(F)cccc1Cl (stereo unspecified)	-	-	-	-	-	-	.
COc1ccccc1CNC(=O)c1ccc(NS(C)(=O)=O)cc1	-	-	-	-	-	-	.
CC(=O)N(C1=C(Cl)C(=O)c2ccccc2C1=O)C1CCCCC1	-	-	92.5	-	-	-	1.28
CC(=O)N(c1ccccc1)C(C)c1nc(C#N)c(C#N)nc1C (stereo unspecified)	-	-	62.1	-	-	-	38.5
COc1cc(CN2C[C@@H](CO)O[C@@H](n3cnc4c(NCc5ccc(F)cc5)ncnc43)C2)cc(OC)c1OC	-	-	.	.	.	.	.
Cc1ccc(S(=O)(=O)N2CCN(C(=O)COC(=O)COc3cccc(C(F)(F)F)c3)CC2)c(C)c1	-	-	.	-	-	-	.

High-throughput results: PubChem, several laboratories
